This note sets out measurements from ChEMBL document CHEMBL3988442, “University of Dundee, Small-Polar-MMV Screening Library” (2021).

Design in all cases: scale not given: direction of the effect not stated beside the values
Experiment [1] addresses Protein translocase subunit SecA (Escherichia coli (strain K12)) (UniProt P10408). The experiment can be described thus: Assay to Identify E. coli SecA ATPase Inhibitors. Conditions: 30 µM. The format is functional.
The target of experiment [2] is T1, Ubiquitin-activating enzyme e1, putative (Leishmania donovani (strain BPK282A1)) (UniProt E9BSI1).
T1 sequence (whole entry): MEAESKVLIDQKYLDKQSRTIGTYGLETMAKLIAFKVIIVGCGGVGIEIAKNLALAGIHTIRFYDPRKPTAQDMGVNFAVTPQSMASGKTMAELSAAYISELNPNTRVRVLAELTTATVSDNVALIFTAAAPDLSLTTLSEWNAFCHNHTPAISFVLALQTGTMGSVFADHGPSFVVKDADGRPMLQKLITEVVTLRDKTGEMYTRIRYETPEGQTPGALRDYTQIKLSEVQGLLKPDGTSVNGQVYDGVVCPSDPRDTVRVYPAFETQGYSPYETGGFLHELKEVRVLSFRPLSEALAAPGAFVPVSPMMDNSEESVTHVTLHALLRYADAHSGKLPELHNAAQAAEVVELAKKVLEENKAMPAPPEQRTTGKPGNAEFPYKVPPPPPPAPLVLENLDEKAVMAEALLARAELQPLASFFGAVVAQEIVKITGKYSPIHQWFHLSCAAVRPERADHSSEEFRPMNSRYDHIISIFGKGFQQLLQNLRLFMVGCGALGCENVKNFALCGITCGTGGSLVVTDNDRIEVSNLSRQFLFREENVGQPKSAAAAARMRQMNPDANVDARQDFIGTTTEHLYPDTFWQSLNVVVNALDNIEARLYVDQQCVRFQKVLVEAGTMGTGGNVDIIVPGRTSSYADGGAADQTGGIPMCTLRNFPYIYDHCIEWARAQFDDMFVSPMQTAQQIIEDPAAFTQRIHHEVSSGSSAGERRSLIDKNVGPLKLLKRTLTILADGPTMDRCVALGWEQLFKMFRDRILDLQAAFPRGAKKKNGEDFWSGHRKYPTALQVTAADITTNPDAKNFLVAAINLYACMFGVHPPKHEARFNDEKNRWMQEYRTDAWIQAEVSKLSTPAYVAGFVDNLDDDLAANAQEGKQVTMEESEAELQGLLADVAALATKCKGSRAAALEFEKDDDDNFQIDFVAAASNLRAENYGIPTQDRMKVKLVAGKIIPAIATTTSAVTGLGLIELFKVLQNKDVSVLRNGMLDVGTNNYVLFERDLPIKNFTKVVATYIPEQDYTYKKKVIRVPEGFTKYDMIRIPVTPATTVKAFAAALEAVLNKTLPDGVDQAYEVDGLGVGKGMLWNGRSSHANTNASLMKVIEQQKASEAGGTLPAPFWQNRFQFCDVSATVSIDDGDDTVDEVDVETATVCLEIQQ
The experiment can be described thus: Leishmania donovani Ubiquitin Activating Enzyme (LdE1). Conditions: 30 µM. The format is functional.

For experiment [3], the target named is Sialic acid-binding Ig-like lectin 9 (Homo sapiens) (UniProt Q9Y336). In words: Hs-Siglec9 ALPHAscreen SOP 20170721. Conditions: 10 µM.
Chain of Sialic acid-binding Ig-like lectin 9 (Homo sapiens) (Q9Y336 whole entry): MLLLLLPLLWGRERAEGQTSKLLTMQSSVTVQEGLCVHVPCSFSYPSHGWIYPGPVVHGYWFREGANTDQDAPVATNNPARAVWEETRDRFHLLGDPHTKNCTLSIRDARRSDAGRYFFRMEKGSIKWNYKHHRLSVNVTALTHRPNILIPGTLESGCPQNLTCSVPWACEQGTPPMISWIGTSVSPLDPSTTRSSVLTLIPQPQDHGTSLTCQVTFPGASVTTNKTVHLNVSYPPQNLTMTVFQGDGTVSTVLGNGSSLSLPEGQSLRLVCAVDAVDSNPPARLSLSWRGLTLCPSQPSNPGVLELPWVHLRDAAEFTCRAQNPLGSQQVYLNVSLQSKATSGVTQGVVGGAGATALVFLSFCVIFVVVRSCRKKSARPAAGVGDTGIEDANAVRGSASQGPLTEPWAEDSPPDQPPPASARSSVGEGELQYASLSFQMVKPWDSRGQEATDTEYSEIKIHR
For experiment [4], the system named is Trypanosoma cruzi. The experiment can be described thus: Trypanosoma cruzi phosphomannomutase and mannose-1-phosphate guanylyltransferase assay. The experiment is classed as functional. Conditions: 10 µM.
Experiment [5] has as its target T2, Arginase-2, mitochondrial (Homo sapiens) (UniProt P78540).
T2 sequence (whole entry): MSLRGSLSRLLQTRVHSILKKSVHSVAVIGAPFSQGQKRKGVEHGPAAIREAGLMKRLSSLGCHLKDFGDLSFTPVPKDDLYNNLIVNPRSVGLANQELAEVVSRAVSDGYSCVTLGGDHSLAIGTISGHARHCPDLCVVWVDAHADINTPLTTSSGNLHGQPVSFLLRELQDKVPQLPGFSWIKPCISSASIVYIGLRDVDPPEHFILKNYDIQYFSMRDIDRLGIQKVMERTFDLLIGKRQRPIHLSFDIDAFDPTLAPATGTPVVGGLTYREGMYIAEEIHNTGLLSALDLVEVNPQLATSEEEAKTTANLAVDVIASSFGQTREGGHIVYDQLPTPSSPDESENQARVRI
The experiment can be described thus: in vitro enzyme assay to detect the production of urea directly proportional to the activity of Arginase II. Note: in the data most compounds retested in dose-response had high values. The format is functional.

Experiment [6] deals with T3, Proteasome subunit beta (Trypanosoma cruzi) (UniProt O96673).
T3 sequence (whole entry): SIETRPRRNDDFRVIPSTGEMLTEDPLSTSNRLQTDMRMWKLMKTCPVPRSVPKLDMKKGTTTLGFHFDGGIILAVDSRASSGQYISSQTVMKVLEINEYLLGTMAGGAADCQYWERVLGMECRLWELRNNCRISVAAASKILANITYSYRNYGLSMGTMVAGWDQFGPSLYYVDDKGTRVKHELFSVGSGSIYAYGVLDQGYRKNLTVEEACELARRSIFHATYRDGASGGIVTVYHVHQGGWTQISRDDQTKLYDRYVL
In words: Trypanosoma cruzi proteasome chymotrypsin-like activity (TcProtChymo) assay. Note: in the data most compounds retested in dose-response had high values. The experiment is classed as functional. The note with it: 9.37 µM.

The species named for experiment [7] is Homo sapiens. In words: To identify inhibition of the IFN signalling (Jak-Stat) pathway via expression of an eGFP reporter gene under the control of an IFN-stimulated response element (ISRE) containing MxA promoter. Conditions: 30 µM. The experiment is classed as functional.
Experiment [8] deals with T4, Tyrosyl-tRNA synthetase, putative (Trypanosoma cruzi (strain CL Brener)) (UniProt Q4DSP6).
T4 sequence (whole entry): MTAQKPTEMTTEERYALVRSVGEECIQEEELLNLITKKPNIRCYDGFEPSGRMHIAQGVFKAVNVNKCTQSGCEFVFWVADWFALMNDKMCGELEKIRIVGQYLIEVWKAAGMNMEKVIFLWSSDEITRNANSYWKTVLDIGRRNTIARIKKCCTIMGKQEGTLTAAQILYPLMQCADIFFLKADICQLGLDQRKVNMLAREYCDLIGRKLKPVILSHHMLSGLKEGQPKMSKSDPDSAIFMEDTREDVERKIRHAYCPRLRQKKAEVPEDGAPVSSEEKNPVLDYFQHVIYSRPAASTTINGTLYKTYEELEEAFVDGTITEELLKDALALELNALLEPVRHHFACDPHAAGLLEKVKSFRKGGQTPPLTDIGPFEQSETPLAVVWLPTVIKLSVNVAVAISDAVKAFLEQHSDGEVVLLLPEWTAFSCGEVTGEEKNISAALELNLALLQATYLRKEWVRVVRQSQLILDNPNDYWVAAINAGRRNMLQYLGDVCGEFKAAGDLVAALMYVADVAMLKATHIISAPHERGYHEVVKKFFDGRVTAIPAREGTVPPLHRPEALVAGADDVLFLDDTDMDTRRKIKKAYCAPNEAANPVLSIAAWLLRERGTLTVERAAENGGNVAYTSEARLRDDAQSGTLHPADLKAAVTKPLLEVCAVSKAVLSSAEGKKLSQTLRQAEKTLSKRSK
The experiment can be described thus: Trypanosoma cruzi tyrosyl tRNA synthetase (TcYRS) _High Tyrosine SOP. Note: in the data most compounds retested in dose-response had high values. The format is functional. Conditions: 30 µM.

Experiment [9] concerns the target T4, Tyrosyl-tRNA synthetase, putative (Trypanosoma cruzi (strain CL Brener)). In words: Trypanosoma cruzi tyrosyl tRNA synthetase (TcYRS) SOP. The format is functional. The note with it: 30 µM.
For experiment [10], the target named is Chromo domain-containing protein 1 (Saccharomyces cerevisiae (strain ATCC 204508 / S288c) (Baker's yeast)) (UniProt P32657). In words: ScCHD-1 Enzyme Inhibition Assay. Note: in the data most compounds retested in dose-response had high values. The experiment is classed as functional. The note with it: 30 µM.
Chain of Chromo domain-containing protein 1 (Saccharomyces cerevisiae (strain ATCC 204508 / S288c) (Baker's yeast)) (P32657 whole entry, the tested form may be a part): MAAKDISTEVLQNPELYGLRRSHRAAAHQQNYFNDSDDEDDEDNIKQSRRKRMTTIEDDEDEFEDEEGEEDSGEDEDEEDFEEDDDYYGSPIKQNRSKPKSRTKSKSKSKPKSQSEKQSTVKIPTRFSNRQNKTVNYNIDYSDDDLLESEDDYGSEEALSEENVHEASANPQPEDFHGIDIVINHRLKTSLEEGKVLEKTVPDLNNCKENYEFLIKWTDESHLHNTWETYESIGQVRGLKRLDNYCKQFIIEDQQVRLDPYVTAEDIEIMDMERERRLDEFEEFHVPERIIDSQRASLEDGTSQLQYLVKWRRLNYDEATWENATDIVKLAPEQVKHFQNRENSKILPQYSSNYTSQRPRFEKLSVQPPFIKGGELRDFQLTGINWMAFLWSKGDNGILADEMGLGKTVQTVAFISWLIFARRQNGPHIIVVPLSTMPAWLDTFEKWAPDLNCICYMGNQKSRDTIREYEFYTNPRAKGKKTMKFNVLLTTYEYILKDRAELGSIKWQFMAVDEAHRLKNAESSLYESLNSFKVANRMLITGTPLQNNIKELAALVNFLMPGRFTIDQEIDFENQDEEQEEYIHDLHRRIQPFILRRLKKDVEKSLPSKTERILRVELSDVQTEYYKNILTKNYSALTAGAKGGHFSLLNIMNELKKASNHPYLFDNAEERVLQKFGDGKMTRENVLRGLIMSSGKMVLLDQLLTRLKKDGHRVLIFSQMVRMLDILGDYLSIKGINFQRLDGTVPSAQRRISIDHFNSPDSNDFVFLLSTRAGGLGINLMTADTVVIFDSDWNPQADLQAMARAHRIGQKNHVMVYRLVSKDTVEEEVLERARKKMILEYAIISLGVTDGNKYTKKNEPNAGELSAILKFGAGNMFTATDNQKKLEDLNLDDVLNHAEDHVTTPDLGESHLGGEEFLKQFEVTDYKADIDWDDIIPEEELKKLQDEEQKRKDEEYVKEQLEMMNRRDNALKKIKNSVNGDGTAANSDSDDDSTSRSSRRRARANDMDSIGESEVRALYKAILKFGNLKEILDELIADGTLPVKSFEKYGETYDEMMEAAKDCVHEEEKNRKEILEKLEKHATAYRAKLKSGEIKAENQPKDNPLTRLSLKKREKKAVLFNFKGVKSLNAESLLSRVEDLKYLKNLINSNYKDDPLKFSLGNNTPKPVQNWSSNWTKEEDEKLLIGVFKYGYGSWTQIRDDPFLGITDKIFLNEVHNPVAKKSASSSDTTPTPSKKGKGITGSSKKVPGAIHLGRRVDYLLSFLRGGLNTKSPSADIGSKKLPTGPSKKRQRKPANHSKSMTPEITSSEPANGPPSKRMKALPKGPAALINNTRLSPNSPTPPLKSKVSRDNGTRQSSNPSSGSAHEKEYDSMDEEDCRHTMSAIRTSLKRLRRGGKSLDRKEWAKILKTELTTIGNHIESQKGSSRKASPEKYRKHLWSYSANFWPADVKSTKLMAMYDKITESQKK
The test system of experiment [11] is N/A. The experiment can be described thus: Trypanosoma cruzi proteasome luciferase counter-screen. The format is functional. The note with it: 9.37 µM. (In general: A counterscreen serves to expose hits that act by an unwanted route or on another target.)
For experiment [12], the target named is AMP-activated protein kinase, AMPK (Homo sapiens) (UniProt P54646+O43741+P54619+Q9UGJ0+Q9Y478+Q13131+Q9UGI9). The experiment can be described thus: AMP-dependent Kinase enzyme assay. An in vitro enzyme assay that detects ADP turnover that is directly proportional to AMPK activity. This uses naive AMPK that is activated during the assay with MK-8722. The note with it: 30 µM. The experiment is classed as functional.

Values joined by “and” are separate entries in the source; they are usually repeats but may differ in a detail not shown here. Identical values can stand only once. For some of these results: Measured potencies and affinities stand elsewhere.

Chain of Protein translocase subunit SecA (Escherichia coli (strain K12)) (P10408 whole entry): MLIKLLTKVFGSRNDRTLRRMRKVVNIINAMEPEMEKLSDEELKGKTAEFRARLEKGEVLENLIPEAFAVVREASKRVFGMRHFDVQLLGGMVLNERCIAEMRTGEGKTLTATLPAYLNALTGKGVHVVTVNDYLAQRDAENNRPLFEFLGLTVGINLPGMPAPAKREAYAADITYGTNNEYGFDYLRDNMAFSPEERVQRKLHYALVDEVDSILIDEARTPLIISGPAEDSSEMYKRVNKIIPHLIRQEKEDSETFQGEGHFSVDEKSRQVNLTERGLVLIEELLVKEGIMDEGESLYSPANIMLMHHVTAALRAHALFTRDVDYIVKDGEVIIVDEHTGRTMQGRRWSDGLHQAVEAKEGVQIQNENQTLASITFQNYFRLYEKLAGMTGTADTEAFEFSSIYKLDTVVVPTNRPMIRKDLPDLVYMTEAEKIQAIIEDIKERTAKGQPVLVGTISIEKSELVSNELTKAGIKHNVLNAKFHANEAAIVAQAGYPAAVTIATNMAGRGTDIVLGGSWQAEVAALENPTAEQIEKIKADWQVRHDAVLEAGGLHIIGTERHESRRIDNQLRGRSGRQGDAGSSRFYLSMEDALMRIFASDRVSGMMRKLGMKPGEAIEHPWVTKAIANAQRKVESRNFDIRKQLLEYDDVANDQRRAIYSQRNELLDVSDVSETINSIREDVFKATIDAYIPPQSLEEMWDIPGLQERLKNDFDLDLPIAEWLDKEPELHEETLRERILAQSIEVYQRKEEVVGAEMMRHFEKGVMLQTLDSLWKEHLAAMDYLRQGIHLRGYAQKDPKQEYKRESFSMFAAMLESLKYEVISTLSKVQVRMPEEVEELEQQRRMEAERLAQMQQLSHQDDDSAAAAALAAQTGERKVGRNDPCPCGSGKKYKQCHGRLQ

In the case of `CC(C)c1noc(CCC(=O)NCC2CCOC2)n1` (stereo not given), the Percent Effect was -1.25% in experiment [1]; 0% in experiment [2]; -0.749% in [3]; 0.602% in [4]; -5.32% in experiment [5] (33.3 µM); 10.8% in experiment [6]. Moreover, the Percent Effect in experiment [7] was 2.04%; in experiment [8] it was 8.95%; in [9], 17.9%; in [10], -9.05%.

Consider `COc1ccc2c(c1)OCC(CNC(=O)c1ccc(=O)n(C)c1)C2` (stereo not given), for which the Percent Effect was -9.07% in [1]; -2.7% in [2]; 20.7% in [3]; 5.72% in experiment [4]; -5.95% in experiment [5] (30 µM); 17.8% in [5] (33.3 µM). For the same compound, the Percent Effect in [6] was 12.5%; in [7], 9.66%; in [8], 4.79%; in [9], 9.76%; in experiment [10] it was 0.784%.

Regarding `COc1cccc(-c2nc(CNCCn3cccn3)cs2)c1`, the Percent Effect in experiment [1] was -0.562%; in experiment [2], -2.56%; in experiment [3], -1.83%; in experiment [4], -5.54%; in [5] (33.3 µM), 2.46%; in [6] it was 59.5% and 60.9% and 43.9%. The Percent Effect was 31.8% and 30.9% in experiment [11]; 37.8% in [7]; 4.31% in experiment [8]; 6.02% in experiment [9]; 1.48% in experiment [10].

With `CC(C)CN1CCN(C(=O)NCc2cccnc2-n2cccn2)CC1`, the Percent Effect in [1] is -3.93%; in [2], 16%; in [3], -3.1%; in experiment [4] it was -6.02%; in [5] (33.3 µM), -2.22%; in experiment [6] it was 10.4%. Further, the Percent Effect in experiment [7] was 2.63%; in [8], 5.79%; in experiment [9], 7.69%; in [10], -11.7%.

Regarding `Cc1ccc(N2CCC3(CCN(C(N)=O)CC3)CC2)nn1`, the Percent Effect is -4.59% in [1]; 1.3% in experiment [2]; -5.12% in experiment [3]; -8.47% in [4]; 3.64% in experiment [5] (33.3 µM); 13.5% in [6]. For the same compound, the Percent Effect in [7] was 5.72%; in [8], 1.58%; in [9], 0%; in experiment [10] it was -0.155%.

As to `O=C(CN1CCCC(Cn2cncn2)C1)NCCOc1ccccc1` (stereo not given), the Percent Effect in experiment [1] is 3.17%; in experiment [2] it was -2.67%; in experiment [3], 2.29%; in [4], -1.41%; in [5] (33.3 µM), 5.32%; in experiment [6], 4.67%. Also, the Percent Effect is 6.94% in [7], 0.526% in [8], 0% in experiment [9] and -6.78% in experiment [10].

Take `Cc1nc(CN2CCC3(CC2)NC(=O)CC3c2ccccc2)cs1` (stereo not given): the Percent Effect in experiment [1] was -3.5%; in experiment [2] it was -1.3%; in experiment [3], -0.193%; in [4] it was 0.375%; in [5] (33.3 µM) it was -0.913%; in experiment [6] it was 9.19%. Besides, the Percent Effect was 4.58% in experiment [7], 8.7% in experiment [8], 12.5% in experiment [9] and -9.48% in experiment [10].

For the compound `Cc1cnn(CC(C)NCc2ccc(-n3cccn3)cc2)c1` (stereo not given), the Percent Effect was -1.91% in experiment [1]; 1.27% in experiment [2]; 2.55% in experiment [12]; -4.21% in [3]; -3.18% in experiment [4]; 0.645% in experiment [5] (33.3 µM). The Percent Effect in experiment [6] was -0.858%; in experiment [7], -0.795%; in [8], 0%; in experiment [9], -12.7%; in experiment [10], -18.2%.

In the case of `COC(=O)C1CCN(c2cncc(-n3nc(C)cc3C)n2)CC1`, the Percent Effect was -4% in [1]; 0% in [2]; 4.1% in experiment [12]; 5.66% in [3]; -7.03% in experiment [4]; 4.17% in experiment [5] (33.3 µM). In addition, the Percent Effect in [6] was 15.6%; in experiment [7], 12.6%; in experiment [8], 3.96%; in experiment [9], 3.66%; in [10], -8.43%.

On to `Cc1nc(N)sc1C(=O)N1CCCC(c2nccn2CCCN(C)C)C1` (stereo not given), for which the Percent Effect in [1] is -5.86%; in experiment [2] it was 10.8%; in experiment [3] it was 10.2%; in experiment [4] it was 7.47%; in [5] (30 µM) it was 9.19%; in [5] (33.3 µM) it was -3.15%. Moreover, the Percent Effect stood at 13.2% in [6]; 7.55% in experiment [7]; 11.2% in experiment [8]; 9.76% in [9]; 95.1% in experiment [10].

Take `CC(O)CNC(=O)NCc1cccnc1OC1CCCC1` (stereo not given): the Percent Effect in [1] was -1.77%; in experiment [2], 13.3%; in experiment [3], -3.55%; in experiment [4], -3.21%; in experiment [5] (33.3 µM) it was 7.54%; in experiment [6] it was 2.63%. Moreover, the Percent Effect in experiment [7] is 10.2%; in experiment [8], 6.84%; in experiment [9] it was 2.56%; in experiment [10] it was -11.2%.
